HT1080-NT tox = kills 2HG-producing HT-1080-NT fibrosarcoma cells; AID 686970; Potency, µM (titrated, usually from 46.1 µM), inactives show at the top dose activity, negative = less viability, most hits filed as cytotoxic; HT-1080-NT fibrosarcoma viability, CellTiter-Glo ATP luminescence, 48 h; 360,000 tested, 1.6% active;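 note: NT is the 2HG producing partner of a matched IDH1 knockdown line; potency is the fitted concentration of half-maximal effect; 0% = DMSO-treated cells and -100% = media-only wells without cells; nearly all actives have a fitted effect of over 55% in size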
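Compounds were tested in concentration-response format on HT-1080-NT cells for 48 hours at 37 degrees C. Cell viability came from CellTiter-Glo luminescence; curves were classified by r2, response magnitude and activity.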
IL-1B inflam inh = inflammasome signaling inhibition, IL-1 beta readout | THP-1 LPS/ATP IL-1B secretion, AlphaLISA, 16 h; hits give low values | activity change, % at 57.5 µM | 360,000 tested, 4.7% active | AID 743279; in the data active = activity change below about -50%; inconclusive = mostly about -30% to -49%
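Secreted IL-1B measured by AlphaLISA bead assay after 16 h compound exposure of THP-1 cells; compounds (final up to 57.5 uM) added 1 h before LPS (250 ng/mL) and ATP (1.25 mM) stimulation; lower signal means less secretion.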
TDP1 cell noCPT = qHTS for Inhibitors of human tyrosyl-DNA phosphodiesterase 1 (TDP1): qHTS in cells in absence of CPT. 420,000 tested, 15% active. Potency, µM (doses to about 46.2 µM), without a hit: top-dose activity change, negative = growth inhibition, usual class: inhibitors. DT40 Tdp1-/- hTDP1 cells, no CPT, ATP luminescence, 48 h; note: potency is the fitted concentration of half-maximal effect; nearly all actives have a fitted effect of over 55% in size
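Stably hTDP1-transfected Tdp1-null chicken DT40 cells were treated with library compounds minus camptothecin and grown for at least 48 hr at 37 °C, after which cellular ATP was quantified by luminescence.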
DT40 TDP1 CPT = DT40-hTDP1 cell growth loss with CPT | chicken DT40 Tdp1-/-;hTDP1 cells + 20 nM CPT, ATP luminescence, 48 h | Potency, µM (series often up to 46.2 µM), inactives show at the highest dose activity change, negative = growth inhibition, actives largely listed as inhibitors | 420,000 tested, 12% active; note: potency is the fitted concentration of half-maximal effect; nearly all actives have a fitted effect of over 55% in size
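Cell growth measured by CellTiter-Glo luminescence after a minimum 48 h, 37 C compound exposure with 20 nM CPT in Tdp1-knockout DT40 cells stably expressing hTDP1, seeded 400/well; qHTS titration format.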
HT1080 IDH1KD tx = HT-1080 IDH1 knockdown cell toxicity (counter line) | HT-1080 IDH1 knockdown viability, ATP luminescence, 48 h | Potency, µM (highest dose often 46.1 µM), inactives show at the highest dose activity, negative = toxicity, actives largely listed as cytotoxic | 360,000 tested, 2% active;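 note: potency is the fitted concentration of half-maximal effect; 0% = DMSO wells and -100% = cell-free medium wells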
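Luminescent ATP read-out (CellTiter-Glo, 10 min at room temperature) after 48 h compound exposure at 37 °C gave viability of IDH1-knockdown HT-1080 cells. Activity was normalised to DMSO and cell-free wells, then fitted as concentration-response curves.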
Starred values were filed as active, the others as inactive; i = inactive; ? = inconclusive; . = no result given; ! = a repeat was not active. Shown are actives, neighbours in structure and some others; about 19% of the full set was active somewhere. Unless noted, calls come from the whole dose curve; as a rule, active = well fitted curve in the direction sought with a large enough effect; inconclusive = small, poorly fitted or top-dose-only effect, or another doubt; inactive = no such curve, though single readings can be large; an effect the other way counts as inactive or inconclusive. Unless noted, % is set by controls: 0 for no effect and ±100 for the full control effect.

SMILES | HT1080-NT tox | IL-1B inflam inh | TDP1 cell noCPT | DT40 TDP1 CPT | HT1080 IDH1KD tx
CCCc1c(C(=O)Nc2ccc(F)cc2C)cnn1-c1ccccc1 | 26% | ? | ? | -28% | 0%
CCCCn1c(N)c(N(CCOC)C(=O)CN2C(=O)C3CCCCC3C2=O)c(=O)[nH]c1=O (stereo unspecified) | 1% | 12 | 13% | -30% | -1%
CCC(C)(C(=O)NC1CCCCC1)N(C(=O)CC1NC(=O)NC1=O)c1c(C)n(C)n(-c2ccccc2)c1=O (stereo unspecified) | 8% | 7 | 4% | -5% | 11%
C/C(=N\NC(=S)NC(C)C)c1ccco1 | 0% | -14 | ? | ? | 14%
O=C(N/N=C1\CC2CC=CC12)c1ccc(O)cc1 (stereo unspecified) | -2% | -6 | 3% | 22% | 2%
COc1ccc(CC2(CO)CCN(Cc3cnn(-c4ccccc4)c3)CC2)cc1 | ? | -95* | ? | ? | ?
CCCC(=O)N1CCN(c2ccc(NC(=O)c3ccco3)cc2)CC1 | 25% | 24 | 4% | -4% | 17%
Cc1[nH]nc2c1C(c1ccoc1)C(C#N)=C(N)O2 (stereo unspecified) | 6% | ? | -1% | 10% | -12%
Cc1ccccc1-c1nn2c(=O)cc(CN3CCN(C(=O)/C=C/c4ccccc4)CC3)nc2s1 | . | . | ? | 16µM* | .
CC(C)CCn1c(/C=C/c2ccccc2)nc2ccccc21 | . | . | 12µM* | 16µM* | .
CC1(C)CC[C@]2(C(=O)O)CC[C@]3(C)C(=CC[C@@H]4[C@@]5(C)CC[C@H](O)C(C)(C)[C@@H]5CC[C@]43C)[C@@H]2C1 | 16% | 26 | 23µM* | ? | 2%
O=C(CC1C(=O)NCCN1C(=O)Nc1ccc(Cl)cc1)Nc1ccc(F)cc1 (stereo unspecified) | ? | -64* | -21% | -29% | ?
COc1ccccc1-c1nn2c(=O)cc(CN3CCN(S(=O)(=O)c4ccc(C)cc4)CC3)nc2s1 | . | . | -14% | 5% | .
CCOc1ccccc1NC(=O)c1cnccn1 | 15% | -59* | -12% | 4% | 13%
CNCCOc1ccc(Cl)c(Cl)c1 | -17% | -24 | 16µM* | ? | ?
CCOC(=O)c1cccc(NC(=O)CSc2nc3cccnc3n2C)c1 | -17% | -53* | 16µM* | 21µM* | -27%
CCc1nn2c(=O)cc(COC(=O)COc3ccc(OC)cc3)nc2s1 | . | . | 7% | -28% | .
Cc1ccc2c(CN(C)Cc3ccccc3)cc(=O)oc2c1 | ? | 36 | ? | 18µM* | -22%
Cc1ccc(NC(=S)NCCc2c[nH]c3ccccc23)cc1 | -13% | -19 | 23µM* | ? | ?
CC1=CC(=O)C(C(C)C)=CC1=NC(=O)c1ccc(C)cc1 | 6% | 15 | 2.1µM* | 2.3µM* | 3%
CC(C)N(Cc1nccn1C)C(=O)c1ccc2oc(Cc3ccccc3)nc2c1 | -2% | 25 | ? | 21µM* | -2%
O=C(N[C@@H](Cc1ccccc1)C(=O)N1CCC2(CC1)NCCc1[nH]cnc12)c1cccc(Br)c1 | ? | ? | 6.5µM* | 10µM* | ?
COc1cccc(-n2c(=O)c3c4c(sc3n(Cc3ccccc3C#N)c2=O)CCCC4)c1 | . | . | -14% | 6% | .
Cc1ccc(-n2ncc3c(=O)n(-c4ccc(C)c(C)c4)c(C)nc32)cc1 | 2% | 0 | 18µM* | ? | 0%
COc1cc(OC)cc(C(=O)Nc2cccc3cccnc23)c1 | -2% | ? | ? | ? | -5%
SMILES | HT1080-NT tox | IL-1B inflam inh | TDP1 cell noCPT | DT40 TDP1 CPT | HT1080 IDH1KD tx
CN(C)c1ccc(/C=C/c2ccnc3c(O)ccc(O)c23)cc1 | . | . | -12% | -18% | .
CN(C)c1cccc2c1c(NC(=O)c1ccc(Cl)cc1)nn2C | -18% | 30 | -13% | 0% | -2%
Cc1ccc(Cl)cc1NC(=O)c1cnc(N2CCCCC2)c2ccccc12 | . | . | 13µM* | 18µM* | .
COC(=O)COc1ccc(-n2cnnn2)cc1 | 13% | 39 | ? | -2% | 12%
CCN(CC)c1ccc(-c2nn3c(-c4cccnc4)nnc3s2)cc1 | -29% | -6 | 21µM* | 18µM* | -19%
COc1cccc(OC)c1NC(=O)c1ccc(-c2cc(Cl)ccc2Cl)o1 | ? | -58* | ? | ? | ?
CCc1nc2c(OCc3ccccc3C)cccn2c1N(C)C(=O)C(C)C | -6% | 114 | 16µM* | 18µM* | 4%
CN1OC[C@@H]2CN3C(=O)N(c4ccccc4)c4ccccc4[C@@H]3C[C@@H]21 | 18% | 0 | -16% | ? | 2%
COc1ccc2[nH]c(=O)c(CNc3ccccc3C)cc2c1 | -7% | 40 | 23µM* | 9.2µM* | 1%
COc1ccc(-c2noc3c2-c2nc(-c4ccccc4F)sc2CC3)cc1 | ? | -5 | ? | -23% | -4%
Cc1ccc(C)c(OC(=O)CN2C(=O)c3ccccc3C2=O)c1 | 3% | 1 | 5% | 8% | 18%
Cc1cc(C)cc(NC(=O)N2CCC(NC(=O)c3ccccc3C)CC2)c1 | 4% | 7 | -19% | -2% | 5%
COc1ccc(N=C2C(=O)Nc3ccccc32)cc1 | ? | 8 | -6% | -16% | -22%
COc1ccc(CCNC(=O)Cc2nn(C)c(=O)c3ccccc23)cc1OC | 0% | 22 | ? | ? | -7%
CCOC(=O)CCC(=O)Nc1ccc(S(=O)(=O)Nc2cc(OC)nc(OC)n2)cc1 | 0% | 14 | 2% | 1% | 4%
O=C1[C@H](Cc2ccccc2)NCC=CC[C@H](c2ccc(Cl)cc2)N1Cc1ccc(Cl)cc1 | ? | -66* | 16µM* | 23µM* | ?
O=C(O)c1ccc(N2CCCCCC2)c(N2C(=O)c3ccccc3C2=O)c1 | 17% | 12 | 4% | 4% | 15%
O=C(NCc1ccncc1)C(=O)NC1CC1 | 20% | 0 | -5% | 7% | 15%
Cc1ccc(S(=O)(=O)c2nc(-c3cccs3)oc2N2CCC(C)CC2)cc1 | . | . | 10µM* | 23µM* | .
COc1ccc(C(=O)c2ccccc2)cc1 | 1% | 16 | -11% | 16% | 11%
Cc1ccccc1CN1CCCC(C(=O)Nc2ccc(-c3ccn[nH]3)cc2)C1 (stereo unspecified) | -10% | ? | ? | 16µM* | ?

High-throughput results from PubChem BioAssay.
